# Assay outcomes (PubChem)
# Rab9 prom act: Rab9 promoter activation. AID 485297. Potency, µM (top dose mostly 9.22 µM), for the others: at the highest dose activation, negative = inhibition, actives largely listed as activators. hit rate 2.8% among 320,000. Huh7 Rab9 promoter-luciferase reporter, luminescence, 24 h; also: % of control where 0% means no effect; nearly all actives have a fitted effect of over 60% in size
#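 Stable Rab9-luc Huh7, 1500 cells/well, 2 h settle; cmpd in DMSO, 24 h, 37 °C/5% CO2; luciferase reagent 10 min RT; luminescence.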
# SMN2 splice up: increases expression of the SMN2 splice variant. hit rate 2.8% among 210,000. HEK293 SMN2-luciferase splicing reporter, luminescence, 30-36 h. Potency, µM (highest dose often 46.1 µM), for inactives: at the highest dose activity change, positive = activation, actives largely listed as activators. AID 1458; also: % of control where 0% means no effect; nearly all actives have a fitted effect of over 55% in size
#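 HEK293 cells carry an SMN2 minigene-luciferase reporter in which exon 7 inclusion puts luciferase in frame. Cells were seeded at 2000 cells/well, attached for 10-12 hours, then exposed to compounds for 30-36 hours at 37C before ONE-Glo luminescence.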
# uPA generation: cell surface uPA generation inhibition. AID 540303. cell surface uPA generation assay, qHTS. hit rate 0.31% among 330,000. Potency, µM (top dose mostly 38.3 µM), for inactives: at the top dose activity change, negative = inhibition, actives largely listed as inhibitors; active = well fitted inhibition curve with a large enough effect; inconclusive = small, poorly fitted or top-dose-only effect; inactive = no such curve, though single readings can be large or run the other way; tested in mouse RAW 264.7 cells; also: % is scaled to controls: 0 for no effect and ±100 for the full control effect; nearly all actives have a fitted effect of over 55% in size
# ELG1 genotox: induces genotoxicity in HEK293T cells with luciferase-tagged ELG1 | HEK293T ELG1-luciferase reporter, luminescence, 16 h | Potency, µM (highest dose often 46 µM), for the others: top-dose activity change, positive = activation, hits mostly activators | hit rate 1.3% among 330,000 | AID 504466; also: % of control where 0% means no effect; nearly all actives have a fitted effect of over 60% in size
#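 Quantitative HTS format in 1536-well plates. HEK293T ELG1-luciferase reporter cells receive test compound and are incubated 16 hr at 37 °C, 5% CO2; ONE-Glo added, 30 min room temperature, then luminescence read.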
# FLuc modulator: counter-screen for miR-21 project: firefly luciferase inhibitors or activators | purified FLuc, Km substrates, luminescence inhibition | Potency, µM (series often up to 57.5 µM), for inactives: at the highest dose activity change, negative = inhibition, usual class: inhibitors | hit rate 6.9% among 360,000 | AID 588342;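 also: plate controls were vehicle for no effect and reference inhibitor for full effect; nearly all actives have a fitted effect of over 55% in size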
# Target sequence (P08659 whole entry, looked up): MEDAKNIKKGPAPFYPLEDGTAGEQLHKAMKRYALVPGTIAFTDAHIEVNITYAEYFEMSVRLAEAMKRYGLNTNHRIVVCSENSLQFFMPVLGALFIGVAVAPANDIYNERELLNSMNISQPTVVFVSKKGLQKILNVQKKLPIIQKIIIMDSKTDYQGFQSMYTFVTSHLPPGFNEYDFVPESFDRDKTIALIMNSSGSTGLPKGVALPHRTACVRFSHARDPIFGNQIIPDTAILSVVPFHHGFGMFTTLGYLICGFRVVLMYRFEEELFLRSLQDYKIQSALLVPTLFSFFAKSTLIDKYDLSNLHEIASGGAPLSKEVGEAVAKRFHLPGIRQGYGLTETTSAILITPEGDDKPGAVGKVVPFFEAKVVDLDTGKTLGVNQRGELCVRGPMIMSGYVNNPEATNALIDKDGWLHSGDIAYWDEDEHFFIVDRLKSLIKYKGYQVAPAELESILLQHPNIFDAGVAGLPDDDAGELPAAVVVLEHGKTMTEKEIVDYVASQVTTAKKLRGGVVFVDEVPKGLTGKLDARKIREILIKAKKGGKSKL
#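 Purified P. pyralis luciferase (10nM final) with 10uM D-luciferin and 10uM ATP (Km levels) in 50mM Tris acetate pH 7.5, 10mM Mg acetate, 0.01% Tween-20, 0.05% BSA; qHTS 6-point titration, ~60 µM downward; luminescence read.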
# NPC1 promoter act: NPC1 promoter activation. Potency, µM (titrated, usually from 9.22 µM), inactives show at the highest dose activation, most hits filed as activators. hit rate 2.4% among 320,000. Huh7 NPC1 promoter luciferase reporter, 24 h. AID 485313; also: % of control where 0% means no effect; nearly all actives have a fitted effect of over 60% in size
#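 Stable NPC1-promoter luciferase Huh7 line; cpd (DMSO) 24 h, 37 °C, 5% CO2; Amplite luciferase reagent 10 min RT; luminescence readout. qHTS format.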
# Numbers without * were called inactive; u = inconclusive; x = no result given. Compounds with a hit are over-represented: about 7.3% of the library has one in this group of screens. Unless noted, calls follow the shape of the dose curve; as a rule, active = well fitted curve in the direction sought with a large enough effect; inconclusive = small, poorly fitted or top-dose-only effect, or another doubt; inactive = no such curve, though single readings can be large; an effect the other way counts as inactive or inconclusive. Potency is read from the fitted curve at half-maximal effect.
SMILES,Rab9 prom act,SMN2 splice up,uPA generation,ELG1 genotox,FLuc modulator,NPC1 promoter act
CN(C)/C=C/C(=O)c1ccc(-c2ccc(Cl)cc2Cl)o1,4.5µM*,u,x,u,9.5µM*,u
O=C(Nc1ccccc1)Nc1cccc(NC(=O)Nc2ccccc2)c1F,25%,x,4%,10%,u,27%
CC(C)c1ccc(/C=C(\C#N)c2nc(-c3ccc(O)cc3)cs2)cc1,x,-23%,x,x,u,x
N#Cc1ccccc1NC(=S)NC(=O)c1cccs1,8%,x,-13%,16%,8.5µM*,-1%
CC(=O)c1sc(N/N=C\c2ccccc2O)nc1C,u,u,-5%,6.5µM*,3.4µM*,u
COCCn1c(C)cc(/C=C2/NC(=O)N(c3cccc(Cl)c3)C2=O)c1C,u,23%,4%,u,u,30%
COc1ccc(/C=N/NC(=O)c2cc3c(ccc4ccccc43)o2)cc1OC,-3%,x,0%,-4%,11µM*,-3%
Cn1c(C(=O)NN)cc2cc(OCc3ccccc3)ccc21,x,x,-1%,x,x,x
Cc1cc(C)c(C(=O)OCC(=O)Nc2cccc(S(=O)(=O)N3CCCCC3)c2)c(C)c1,2%,x,8.9µM*,24%,-2%,6%
CCc1c(C)c(C#N)c2nc3ccccc3n2c1Nc1cccc(C(F)(F)F)c1,x,8%,x,x,2%,x
Cc1cc(C(=O)COC(=O)[C@H](C)NC(=O)c2ccco2)c(C)n1Cc1ccco1,5%,4%,1%,5%,7.6µM*,-2%
O=C(NCCCN1CCOCC1)c1sc2ccccc2c1Cl,30%,x,-1%,u,u,23%
COC(=O)c1ccc(-c2noc(CN3C[C@H]4CC[C@H]3C4)n2)cc1,u,x,14%,u,21µM*,u
Cc1cccc(OCCCn2c(CO)nc3ccccc32)c1,u,x,-7%,5%,13µM*,21%
O=C(NCCSCc1ccco1)Nc1cccc(Cl)c1,u,u,-8%,10%,17µM*,u
Cc1c(CNC2CCC(C)CC2)c(C(=O)O)c(C)n1Cc1ccc(Cl)cc1 (stereo not given),x,7%,x,x,-2%,x
CCOC(=O)N1CCN(C(=O)CSc2nnc(COc3ccccc3)o2)CC1,0%,4µM*,-12%,0%,3%,-1%
COc1cccc(CNc2cnc3ccccc3c2)c1O,1.8µM*,3.5µM*,0%,12µM*,2.4µM*,1.6µM*
Cc1ccc(CNC(=O)CCCOc2cc(=O)n(C)c3ccccc23)o1,0%,u,-6%,u,-2%,-10%
CCc1cccc(NC(=O)Cn2c(=O)n(-c3ccccc3C)c(=O)c3c2c2cc(C)ccc2n3C)c1,x,x,x,x,3%,x
COc1cc(OC)cc(-c2nc3nc(C)c(CCC(=O)Nc4cc(C)cc(C)c4)c(C)n3n2)c1,x,3%,x,x,3%,x
Cc1ccccc1-n1c(SCc2csc(Nc3ccccc3)n2)nnc1-c1cccnc1,-1%,-13%,0%,-8%,u,0%
CCOc1ccc(OCC)c(Nc2cc(C)nc3nc(C)nn23)c1,-23%,4%,u,1%,7%,-19%
COCCNC(=O)c1csc2c1CCCC2,5%,-13%,-7%,1%,1%,1%
N#Cc1c(NC(=O)/C=C/c2ccco2)sc2c1CCCC2,u,3.5µM*,-12%,2.9µM*,4.8µM*,u
SMILES,Rab9 prom act,SMN2 splice up,uPA generation,ELG1 genotox,FLuc modulator,NPC1 promoter act
CS(=O)(=O)N1CCC2(CCCN(C(=O)Nc3ccccc3)C2)CC1,x,1%,x,x,x,x
CCOc1ccccc1NC(=O)c1cc2c(=O)oc3ccccc3c2s1,x,x,x,x,0%,x
Cc1cc(C(=O)N/N=C/c2cccnc2)cs1,17%,u,-8%,7%,u,0%
CCOC(=O)c1ccc(NC(=O)CN2C(=O)CSC2=O)cc1,1%,-9%,x,2%,21µM*,-13%
Cc1cccc(-n2c(C)cc(/C=N\NC(=O)c3ccco3)c2C)c1,1.1µM*,13%,-3%,u,9.5µM*,u
COCCCNC(=O)c1c(NC(=O)c2nc(S(C)(=O)=O)ncc2Cl)sc2c1CCCC2,x,-3%,x,x,-19%,x
O=C(NCC1CCCO1)c1ccc2[nH]c3c(c2c1)CCCC3 (stereo not given),26%,x,-7%,12%,21µM*,5%
CC(=O)c1cccc(S(=O)(=O)NCCc2csc3nc(-c4ccc(F)cc4)nn23)c1,x,x,x,x,-14%,x
CCCC(=O)n1nc(-c2ccc(Cl)cc2)nc1SC,27%,u,4%,u,u,28%
COc1ccccc1-c1nc(-c2ccc(Br)cc2)no1,5µM*,16µM*,9%,3.7µM*,4.8µM*,u
N#CC1=C(N)Oc2cc3c(cc2C1c1ccc(Cl)cc1)OCO3 (stereo not given),-1%,25µM*,-1%,-2%,-2%,-4%
CCCOc1cccc(-c2cc(C(=O)N/N=C/c3cccnc3)c3ccccc3n2)c1,-4%,x,-5%,-15%,7.6µM*,2%
CCOC(=O)c1csc(Nc2nc3ccc(F)cc3s2)n1,23%,-21%,-6%,1%,-16%,14%
Cc1nc2ccccn2c1C(=O)N/N=C/c1ccccc1,-4%,x,1%,1%,-11%,-2%
CCC1CCCCN1CCCNC(=O)C1CCN(Cc2nc(-c3ccc(Cl)cc3)oc2C)CC1 (stereo not given),-4%,x,10µM*,12%,1%,-1%
C[C@H](CCC(=O)NCC(=O)O)C1CC[C@H]2C3CC[C@@H]4C[C@H](O)CC[C@]4(C)C3C[C@H](O)[C@]12C (stereo not given in full),x,3%,x,x,x,x
CCOc1ccccc1NC(=O)c1c(NC(=O)c2ccccc2C)sc2c1CCC(C)C2 (stereo not given),x,-13%,x,x,4%,x
O=C(/C=C/c1cccs1)c1ccc([N+](=O)[O-])cc1,9%,x,-3%,2%,4.3µM*,0%
CCc1nn(CC(=O)NC2CC2)c(=O)c2cc3c(OC)cccc3n12,x,5%,x,x,-3%,x
CCOc1ccc(CC(=O)NCCS(=O)(=O)N2CCN(c3ccc(OC)cc3)CC2)cc1,x,x,x,x,-1%,x
O=C1c2ccccc2NC(c2ccc(-c3cccs3)o2)N1O (stereo not given),1%,x,u,u,12µM*,10%
O=C(Oc1ccc(-c2cnc3ccccc3n2)cc1)c1cccc([N+](=O)[O-])c1,u,32µM*,2%,7.3µM*,u,u
CCn1c(=O)c(C(=O)Nc2ccccn2)c(O)c2ccccc21,-1%,4%,0%,-6%,6%,9%
Cc1ccc(C)c(N2CCN(C(=O)c3cnn(-c4ccccc4Cl)c3C3CCN(C(=O)OC(C)(C)C)CC3)CC2)c1,x,x,x,x,-2%,x
COc1ccc(NC(=S)NC(=O)/C=C/c2ccco2)c(OC)c1,2%,x,4%,-2%,-1%,2%
Cc1cc(C)cc(NC(=S)N2CCN(Cc3ccccc3)CC2)c1,8%,2%,-2%,-2%,-4%,1%
CCOc1ccc(C(=O)NCC(c2ccc3c(c2)OCO3)N2CCN(c3ccc(F)cc3)CC2)cc1 (stereo not given),x,x,x,x,-1%,x
